From PubChem
Cycloheximide cs – counter-screen hit for Shiga toxin inhibitors, cycloheximide. hit rate 12% among 300,000. max response, %. cell reporter, cycloheximide protein synthesis inhibition counterscreen. AID 2314; in the data active means max response mostly above about 13%, no sharp cut-off; inactive means mostly below about 14%; further: read at 38.3 µM for the half of the compounds with a filed dose
Pf growth 48h – P. falciparum growth inhibition at 48 hours (one generation); Potency, µM (highest dose often 28.7 µM), usual class: inhibitors; hit rate 5.9% among 310,000; P. falciparum luciferase growth in erythrocytes, 48 h
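Luciferase-expressing parasites in RBCs, 2% Hct / 0.1% parasitemia final; RPMI 1640 + 0.5% Albumax; 37 C, 5% CO2, one generation; luminescence read-out, lower signal = inhibition.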
NS1 function inh – inhibitors of influenza NS1 protein function; Potency, µM (doses to about 46.1 µM); hit rate 0.4% among 270,000; calls by dose curve; further: actives are rising curves; nearly all actives have a fitted effect of over 50% in size
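A cell-based growth assay was used: compounds that relieve NS1-induced slow growth of budding yeast raise OD600. Assay medium was yeast nitrogen base with ammonium sulphate and -URA supplement, pH 6.0, with 2% galactose.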
Pf growth 96h – P. falciparum growth inhibition at 96 hour, primary screen for plastid delayed-death inhibitors | P. falciparum luciferase reporter growth, 96 h | Potency, µM (doses to about 28.7 µM), actives largely listed as inhibitors | hit rate 6.9% among 320,000 | AID 504834
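Two parasite generations (96 h, 37 C, 5% CO2) of compound exposure in infected erythrocytes (0.05% parasitemia, 2% hematocrit). Luciferase-reporter P. falciparum; decreased luminescence indicates inhibited growth, aimed at apicoplast-acting delayed death.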
Shiga inhibitor – Shiga toxin inhibition. inhibition, % at 38.7 µM. AID 2315. Vero cells, Shiga toxin protein synthesis inhibition reporter. hit rate 9.2% among 290,000; in the data active means inhibition mostly above about 28%, no sharp cut-off; inactive means mostly below about 43%
Sm TGR block – blocks Schistosoma mansoni thioredoxin glutathione reductase; Q962Y6; purified TGR, DTNB reduction, TNB absorbance 405 nm; Potency, µM (top dose mostly 114 µM), actives largely listed as inhibitors; hit rate 3% among 360,000; AID 485364; further: nearly all actives have a fitted effect of over 60% in size
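TGR 20 nM + NADPH 100 uM (dispensed conc.), cpd preinc 15 min RT; start with NADPH (500 uM addition) then DTNB (15 mM addition). Kinetic TNB absorbance, 405 nm filter. Four-parameter Hill fit across titration.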
Each line names hits and unclear results; the compound was inactive in the other large screens. An excerpt weighted towards active compounds, which were near 21% of everything screened. Unless noted, the call rests on the fitted dose curve; in most records, active means well fitted curve in the direction sought with a large enough effect; inconclusive means small, poorly fitted or top-dose-only effect, or another doubt; inactive means no such curve, though single readings can be large; an effect the other way counts as inactive or inconclusive.

COc1cccc(NC(=O)c2cccnn2)c1	Cycloheximide cs 21, Pf growth 96h inconclusive
CC(C)N(Cc1nc(-c2ccccc2)no1)C(=O)C(Cl)(Cl)Cl	Pf growth 48h 1.85µM
Cc1cccc(N2CCN(S(=O)(=O)c3ccc(-c4ccc(=O)[nH]n4)o3)CC2)c1C	Pf growth 48h inconclusive
CN1C(=O)C(O)(CC(=O)/C=C/c2ccco2)c2ccccc21 (stereo unspecified)	none (no result: Sm TGR block)
CCCn1c2ccccc2c2cnn(CC(=O)Nc3ccc(C)cc3Br)c(=O)c21	none (no result: Cycloheximide cs, Pf growth 48h, NS1 function inh, Pf growth 96h, Shiga inhibitor)
CCCNC(=O)Cn1c2ccccc2c2nc(=O)cc(C)n21	Pf growth 96h 8.3µM (no result: Pf growth 48h)
O=C(NC1CCCCNC1=O)c1ccc(Cl)cc1 (stereo unspecified)	none (no result: Pf growth 48h)
O=c1c2cccnc2n(Cc2cccc(F)c2)c(=O)n1Cc1ccc(F)cc1	none (no result: Cycloheximide cs, Pf growth 48h, NS1 function inh, Pf growth 96h, Shiga inhibitor)
N#Cc1c(N)nc2c(c1N)CC(CO)O2 (stereo unspecified)	none
O=C(O)CCCCCCCCc1cn(CC2CCCCC2)nn1	Pf growth 96h inconclusive
Cc1cnc(C(=O)Nc2nnc(C(C)C)s2)cn1	Cycloheximide cs 41.4, Shiga inhibitor 70.6
Cc1cc(C(=O)N/N=C/c2ccc(C)s2)n[nH]1	Pf growth 96h inconclusive, Shiga inhibitor 86
COc1ccc(OCCCn2ccnc2)cc1	none
Cn1nc(-c2ccccc2)c(CSc2ccccc2)c1Cl	Pf growth 96h 9.28µM (no result: Pf growth 48h)
C=CCN1C(=O)c2ccc(C(=O)N(C)Cc3ccc(C)o3)cc2C1=O	Sm TGR block 50µM (no result: Cycloheximide cs, NS1 function inh, Shiga inhibitor)
CCn1nnc(NC(=O)c2ccc(-c3ccc(Cl)cc3)o2)n1	Cycloheximide cs 35.9, Shiga inhibitor 34.9, Sm TGR block 22.4µM
O=C(c1ccc(COc2ccccc2Br)o1)N1CCCCCC1	Cycloheximide cs 26.4, Shiga inhibitor 31.6, Sm TGR block inconclusive
Cc1ccccc1OCC(=O)OCC(=O)c1cc(C)n(C2CC2)c1C	none (no result: Cycloheximide cs, NS1 function inh, Shiga inhibitor)
COc1ccc(OCC(=O)N/N=C/c2ccc(N(C)C)cc2)cc1	Cycloheximide cs 26, Pf growth 96h inconclusive (no result: NS1 function inh)
C#CCOCCOCCOCCNc1nc(N2CCN(C(=O)CCCCCCCCCCNC(=O)[C@H](CCCN=C(N)N)n3cc(C[C@@H](C)CC)nn3)CC2)nc(N2CCN(C(=O)CCCCCCCCCCNC(=O)[C@@H]([C@H](C)CC)n3cc(CCCCCN)nn3)CC2)n1	Pf growth 48h 3.3µM, Pf growth 96h 8.3µM, Sm TGR block inconclusive (no result: Cycloheximide cs, NS1 function inh, Shiga inhibitor)
COc1cc(/C=N\NC(=O)c2ccc(-c3ccccc3)cc2)cc(Br)c1O	none
CCCCN1C2=NCCCN2c2ccccc21	Pf growth 48h inconclusive, Pf growth 96h 10.4µM
O=C(C1CCN(C2CC(=O)N(Cc3ccccc3)C2=O)CC1)N1CCCCCC1 (stereo unspecified)	Sm TGR block 22µM
COc1ccc2sc(N(CCCN(C)C)C(=O)c3nc4ccccc4s3)nc2c1	none (no result: NS1 function inh)
CCOc1ccc(CNC(=O)C2Cc3cc(S(=O)(=O)N4CCCCCC4)ccc3N2C(C)=O)cc1 (stereo unspecified)	none (no result: Cycloheximide cs, Pf growth 48h, NS1 function inh, Pf growth 96h, Shiga inhibitor)
Cc1[nH]c2ccccc2c1/C=N/NC(=O)c1cc(C(C)C)[nH]n1	none
CCCC(=O)Nc1nnc(CCc2ccccc2)s1	Pf growth 96h inconclusive
Cc1cc(C)n2nc(SCC(=O)c3cc(C)n(CC4CCCO4)c3C)nc2n1 (stereo unspecified)	Pf growth 48h inconclusive, Pf growth 96h inconclusive (no result: NS1 function inh)
O=C(O)CSc1nc2sc3c(c2c(=O)n1-c1ccccc1)CCC3	none
C/C(=N\N=C(N)N)c1ccc(Cl)c(Cl)c1	Pf growth 48h 4.1µM, Pf growth 96h inconclusive (no result: Sm TGR block)
O=C(CN1CCN(c2ccccn2)CC1)Nc1ccccc1Br	Pf growth 48h 5.22µM, Pf growth 96h inconclusive
COc1cc(NC(=O)c2cc(C)on2)cc(C(=O)Nc2cccc(C(F)(F)F)c2)c1	Pf growth 48h inconclusive, Pf growth 96h inconclusive
CCc1c(C)sc(NC(=O)c2cc(-c3ccc(OC)cc3)on2)c1C#N	none (no result: Cycloheximide cs, Pf growth 48h, NS1 function inh, Pf growth 96h, Shiga inhibitor)
